# Assay results as given in the supplement of paper PMC8866396.
# ± gives the standard deviation of the averaged measurements.
# How the values were obtained:
# [1] = tested on: IL-6-GFP PC-9GR; test: cell viability (CCK-8 OD) relative to DMSO control (fraction of control); higher = more viable cells; conditions: compound concentration: 10 uM; treatment time: 48 h
# Summary of the method: (§1)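 PC-9 and PC-9GR lung cancer cells carrying a lentiviral construct that overexpresses IL-6-GFP were seeded in 96-well plates at 3000 cells/well. Every compound in a purchased 510-compound library was applied at a final 10 μM for 48 h, and a parallel set of plates was kept for GFP imaging. Cell viability was read by CCK-8 absorbance, taking each well's optical density as a ratio to the vehicle control well. Two independent replicates were run.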
# [2] = tested on: IL-6-GFP PC-9; test: as above; conditions: compound concentration: 10 uM; treatment time: 48 h
# Summary of the method: as §1
SMILES,cell viability [1],cell viability [2]
Cc1c(N)c(=O)n(-c2ccccc2)n1C [4-Aminoantipyrine],0.98 ± 0.13,1.212 ± 0.0049
CO/N=C(\C(=O)NC1C(=O)N2C(C(=O)OCOC(=O)C(C)(C)C)=C(C)CSC12)c1csc(N)n1.Cl (stereo unspecified) [Cefetamet pivoxil hydrochloride],1.25 ± 0.28,1.14 ± 0.056
CCCCOC(=O)c1ccccc1Nc1cccc(C(F)(F)F)c1 [Ufenamate],0.8299 ± 0.0043,0.992 ± 0.24
COc1ccc2cc1Oc1ccc(cc1)CC1c3cc(c(OC)cc3CCN1C)Oc1c(OC)c(OC)cc3c1C(C2)N(C)CC3 (stereo unspecified) [Tetrandrine],1.15 ± 0.36,1.3 ± 0.043
C/C=C(/C(=C/C)c1ccc(O)cc1)c1ccc(O)cc1 [Dienestrol],1.06 ± 0.025,1.16 ± 0.093
CCC1/C=C(\C)CC(C)CC(OC)C2OC(O)(C(=O)C(=O)N3CCCCC3C(=O)OC(/C(C)=C/C3CCC(Cl)C(OC)C3)C(C)C(O)CC1=O)C(C)CC2OC (stereo unspecified) [Pimecrolimus],1 ± 0.18,1.02 ± 0.071
COC(=O)NC(C(=O)N1CCCC1c1ncc(-c2ccc3c(c2)OC(c2ccccc2)n2c-3cc3cc(-c4cnc(C5CCCN5C(=O)C(NC(=O)OC)C(C)C)[nH]4)ccc32)[nH]1)C(C)C (stereo unspecified) [Elbasvir],0.497 ± 0.03,0.809 ± 0.035
COc1nc2ccc(Br)cc2cc1C(c1ccccc1)C(O)(CCN(C)C)c1cccc2ccccc12.O=C(O)/C=C/C(=O)O (stereo unspecified) [Bedaquiline fumarate],1.18 ± 0.17,1.15 ± 0.067
COc1cc(N2CCC(N3CCN(C)CC3)CC2)ccc1Nc1ncc(Cl)c(Nc2ccccc2P(C)(C)=O)n1,0.688 ± 0.15,0.41 ± 0.083
CC1(C)SC2C(NC(=O)C(c3ccccc3)S(=O)(=O)[O-])C(=O)N2C1C(=O)[O-].[Na+].[Na+] (stereo unspecified) [Sulbenicillin Sodium],0.802 ± 0.17,0.857 ± 0.019
Cc1c(O)c(C)c2c(c1O)C(=O)CC(c1ccc(O)cc1)O2 (stereo unspecified) [Farrerol],1.19 ± 0.11,1.05 ± 0.037
CN1CCN(c2ccc(C(=O)Nc3n[nH]c4ccc(Cc5cc(F)cc(F)c5)cc34)c(NC3CCOCC3)c2)CC1 [Entrectinib (RXDX-101)],0.164 ± 0.14,0.515 ± 0.14
Cc1nc(Nc2ccc(F)cc2)nc(N2CCc3ccccc3C2C)c1C.Cl (stereo unspecified) [Revaprazan Hydrochloride],1.63 ± 0.64,1.14 ± 0.043
CC(Cn1ccc(-c2ccc(C#N)c(Cl)c2)n1)NC(=O)c1cc(C(C)O)[nH]n1 (stereo unspecified) [Darolutamide (ODM-201)],0.858 ± 0.18,0.962 ± 0.21
CC1CC2C3CCC4=CC(=O)C=CC4(C)C3C(=O)CC2(C)C1(O)C(=O)CO (stereo unspecified) [Meprednisone],1.25 ± 0.14,1.46 ± 0.35
CC(NCc1ccc(OCc2cccc(F)c2)cc1)C(N)=O.CS(=O)(=O)O (stereo unspecified) [Safinamide Mesylate],1.27 ± 0.017,0.749 ± 0.14
CCC(=O)OC1(C(=O)SCF)C(C)CC2C3CC(F)C4=CC(=O)C=CC4(C)C3(F)C(O)CC21C (stereo unspecified) [Fluticasone propionate],1.06 ± 0.43,0.821 ± 0.024
Nc1nc(=O)c2c(CCc3ccc(C(=O)NC(CCC(=O)[O-])C(=O)[O-])cc3)c[nH]c2[nH]1.[Na+].[Na+] (stereo unspecified) [Pemetrexed],0.483 ± 0.064,0.635 ± 0.1
CC(=O)Nc1cccc(-n2c(=O)n(C3CC3)c(=O)c3c(Nc4ccc(I)cc4F)n(C)c(=O)c(C)c32)c1,1.04 ± 0.14,0.791 ± 0.31
CC(=O)Nc1ccc(OC(=O)c2ccccc2OC(C)=O)cc1 [Benorylate],1.54 ± 0.41,1.13 ± 0.046
COc1cc2nccc(Oc3ccc(NC(=O)C4(C(=O)Nc5ccc(F)cc5)CC4)cc3)c2cc1OC.O=C(O)CC(O)C(=O)O [Cabozantinib malate (XL184)],0.81 ± 0.13,0.958 ± 0.062
CCOc1cc2ncc(C#N)c(Nc3ccc(OCc4ccccn4)c(Cl)c3)c2cc1NC(=O)/C=C/CN(C)C [Neratinib (HKI-272)],0.795 ± 0.045,0.506 ± 0.052
CN1CCC(NC(=O)Nc2ccc(C#N)cc2)CC1c1nc2ccccc2[nH]1 (stereo unspecified),0.848 ± 0.016,1.21 ± 0.033
Cc1nc(Nc2ncc(C(=O)Nc3c(C)cccc3Cl)s2)cc(N2CCN(CCO)CC2)n1 [Dasatinib],0.953 ± 0.026,0.206 ± 0.2
Cc1nccn1CC1CCc2c(c3ccccc3n2C)C1=O.Cl (stereo unspecified) [Ondansetron HCl],1.24 ± 0.19,1.18 ± 0.093
NCCc1c[nH]cn1 [Histamine],1.05 ± 0.16,1.29 ± 0.22
Oc1ccc(/C=C/c2cc(O)cc(O)c2)cc1 [Resveratrol],1.38 ± 0.065,1.37 ± 0.064
CNC(=O)c1ccccc1Sc1ccc2c(/C=C/c3ccccn3)n[nH]c2c1 [Axitinib],0.712 ± 0.0072,0.532 ± 0.05
